Experiment in all cases: NCI-60 one-dose screen, 48 h (100 = growth as untreated, 0 = no growth, -100 = all killed)
What all share (conditions): 10 µM unless noted

The subject of assay [1] is SR leukemia.
Assay [2] deals with RPMI-8226 leukemia.
The test system of assay [3] is OVCAR-8 ovarian.
For assay [4], the system named is OVCAR-5 ovarian.
Assay [5] relates to SK-OV-3 ovarian.
The test system of assay [6] is IGROV1 ovarian.
In assay [7] the test system is OVCAR-3 ovarian.
Assay [8] relates to NCI/ADR-RES ovarian.
In assay [9] the test system is T-47D breast.
In assay [10] the test system is BT-549 breast.
The subject of assay [11] is MDA-MB-435 melanoma.
Assay [12] concerns SW-620 colon.
In assay [13] the test system is MCF7 breast.
Assay [14] concerns HCT-116 colon.
The test system of assay [15] is HCC-2998 colon.
The test system of assay [16] is KM12 colon.
In assay [17] the test system is HS 578T breast.
Assay [18] deals with OVCAR-4 ovarian.

Data on 18 compounds can be found in PubChem BioAssay (NCI).

Compounds without any hit were thinned out: in the full panel of roughly 83,000, 20% have a hit.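 Plates (96-well) were seeded with cells, treated with compound at one concentration, and incubated for 48 hours before percent growth was determined.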 Values without a mark were called inactive. Activity calls are given as the source filed them. The calls were made as follows: active = growth percent below 10; inactive = the rest.

On to `Cc1ccc(C)c(NC(=O)c2sc3c(=O)[nH]cnc3c2C)c1`, for which the growth in assay [1] was 15.8%; in assay [2] it was 87.7%; in [3], 98.2%; in assay [4], 127%; in assay [5] it was 101%; in assay [6], 79.8%. The growth was 70.7% in assay [7]; 58% in [8]; 86.9% in assay [9]; 80.2% in [10]; -36% (active) in assay [11]; 42.8% in [12]. Besides, the growth in assay [13] is 62.8%; in assay [14] it was 68.3%; in [15], 87.7%; in [16], 46.2%.
Consider `CCOC(=O)Nc1ccc2nc(Sc3ccc(Cl)cc3)sc2c1`, for which the growth in [1] was 9.2% (active); in [2] it was 21.5%; in assay [3] it was 44.6%; in assay [4], 85.9%; in assay [5], 22.5%; in assay [6], 43.4%. Also, the growth in assay [7] was 0.656% (active); in [17], 50.8%; in [8] it was 14%; in [9] it was 36.4%; in [10], 58.5%; in assay [11], 1.41% (active). Besides, the growth is 29% in assay [12]; 16.7% in [13]; 30.5% in [14]; 57.1% in assay [15]; 26.9% in assay [16].
Consider `Cc1csc(N/N=C/c2ccncc2)n1`, for which the growth in assay [1] was 96.6%; in assay [2], 131%; in [3], 97.7%; in assay [4] it was 112%; in assay [5] it was 101%; in assay [6], 105%. Further, the growth was 112% in assay [7]; 107% in assay [8]; 94% in assay [9]; 105% in assay [10]; 104% in assay [11]; 103% in assay [12]. Also, the growth was 87.1% in [13], 97.6% in assay [14], 99.9% in assay [15] and 106% in assay [16].
With `C=CCOc1ccc2c(C)cc(=O)oc2c1`, the growth was 128% in assay [1]; 93.8% in assay [2]; 103% in assay [3]; 113% in [4]; 117% in assay [5]; 113% in [6]. Also, the growth in assay [7] was 105%; in assay [8] it was 104%; in assay [10], 109%; in [11], 98.3%; in assay [12] it was 109%; in assay [14], 105%. In addition, the growth was 100% in assay [15] and 105% in assay [16].
For `CCCCCc1c(C)[nH]c(/C=C2\N=C(c3ccc[nH]3)C=C2Oc2ccc(OC)cc2)c1C`, the growth is -9.14% [100 µM] (active) in assay [1]; -37.7% [100 µM] (active) in assay [2]; -65.3% [100 µM] (active) in assay [4]; -99.7% [100 µM] (active) in assay [18]; -63.2% [100 µM] (active) in assay [5]; -70.6% [100 µM] (active) in assay [6]. Further, the growth is -95% [100 µM] (active) in [7]; 0.631% [100 µM] (active) in assay [17]; -78% [100 µM] (active) in assay [8]; -48.5% [100 µM] (active) in assay [9]; -91.5% [100 µM] (active) in assay [10]; -82.2% [100 µM] (active) in [11]. The growth is -56.5% [100 µM] (active) in assay [12], -100% [100 µM] (active) in assay [13], -99.4% [100 µM] (active) in assay [14] and -58.2% [100 µM] (active) in assay [15].
Regarding `Cc1cc([N+](=O)[O-])c(C)cc1N`, the growth is 90.9% in [1]; 96.5% in [2]; 102% in [3]; 116% in [4]; 111% in assay [5]; 96.9% in [6]. Moreover, the growth was 104% in assay [7]; 107% in [17]; 106% in assay [8]; 111% in assay [9]; 101% in assay [10]; 104% in assay [12]. Moreover, the growth in [13] is 90.9%; in [14] it was 109%; in assay [15], 102%; in assay [16] it was 107%.
`CCCCCCCCCCCCCCCCCC(=O)OCCCCCCCCCCCCC`: the growth was 116% in assay [1]; 95% in assay [2]; 109% in assay [3]; 113% in assay [4]; 114% in [5]; 106% in assay [6]. Moreover, the growth in assay [7] was 114%; in assay [9] it was 98.4%; in assay [10] it was 133%; in assay [11] it was 109%; in assay [12], 117%; in assay [13], 114%. The growth was 111% in [14], 113% in [15] and 105% in assay [16].
`CCN(CC)c1ccc(/C=N/N=C(N)N)cc1`: the growth in [1] was 27.6%; in assay [2] it was 3.74% (active); in assay [3], 62.6%; in [4] it was 79.8%; in [5] it was 37.6%; in assay [6], 63.3%. The growth was 4.63% (active) in assay [7]; 55.3% in [17]; 93% in assay [8]; 51.5% in assay [10]; 19.3% in [12]; 15.4% in assay [13]. The growth in [14] was 32.5%; in assay [15], 85.5%; in assay [16] it was 25.2%.
Consider `CC1(C)CC(=O)c2cc3c(N)c(C(=O)Nc4ccc(Cl)cc4)sc3nc2C1`, for which the growth in assay [1] was 113%; in [2] it was 103%; in assay [3] it was 111%; in [5] it was 106%; in assay [6] it was 111%; in assay [7] it was 111%. Further, the growth was 109% in assay [17]; 114% in [8]; 96.2% in assay [9]; 125% in [10]; 109% in assay [11]; 109% in assay [12]. For the same compound, the growth in assay [13] is 103%; in [14], 108%; in assay [15], 116%; in assay [16], 117%.
`Cn1c(-c2ccccc2)cc(=O)n1-c1ccccc1`: the growth was 101% in assay [1]; 96.5% in [2]; 107% in assay [3]; 104% in assay [4]; 110% in assay [5]; 114% in assay [6]. The growth is 124% in assay [7]; 115% in assay [17]; 112% in [8]; 102% in assay [9]; 110% in [10]; 98.4% in assay [11]. Besides, the growth in assay [12] was 117%; in assay [13], 93.6%; in [14], 100%; in assay [15] it was 100%; in assay [16] it was 103%.
Take `COc1ccc(C(=O)C(CN(C)C)c2ccc(OC)cc2)cc1` (stereo not given): the growth in assay [1] is 0.837% (active); in [2], 1.35% (active); in assay [3], 42.2%; in [4], 94.8%; in assay [5], 98.8%; in assay [6], 86.9%. The growth is -4.36% (active) in [7]; 92.2% in assay [17]; 67.3% in assay [8]; 56.7% in assay [9]; 2.74% (active) in assay [10]; 43.8% in assay [11]. The growth is 11.9% in [12]; 18.5% in [13]; 14.7% in assay [14]; 117% in [15]; 78% in assay [16].
Take `C=CCCCCOc1cccc(/C=C2\N=C3SCCCN3C2=O)c1`: the growth in assay [1] is 125%; in assay [2], 103%; in assay [3] it was 101%; in assay [4], 106%; in assay [5] it was 97.7%; in assay [6], 88.6%. The growth is 107% in [7]; 112% in assay [17]; 95.6% in assay [8]; -2.85% (active) in [9]; 94.4% in [10]; 106% in assay [11]. In addition, the growth in assay [12] is 103%; in [13], 88.9%; in [14], 86.2%; in assay [15] it was 100%; in assay [16], 98.4%.
Regarding `N=C(N)c1ccc(-c2ccc(-c3ccco3)o2)cc1F`, the growth was -9.28% (active) in assay [1]; -23.2% (active) in assay [2]; 45% in assay [3]; 17.8% in assay [4]; 40.1% in assay [5]; 11.9% in [6]. The growth in assay [7] is 54.1%; in assay [17], 48.8%; in assay [8], 45.2%; in [9], -27.8% (active); in [10], 25%; in assay [11] it was -59.1% (active). Moreover, the growth was -11.3% (active) in assay [12]; -13.7% (active) in assay [13]; -21.2% (active) in [14]; -74.7% (active) in assay [15]; 4.94% (active) in assay [16].
For `CC(C)CC1NC(=O)C(CC(C)C)N(CO)C1=O` (stereo not given), the growth is 96.4% in assay [1]; 81.1% in [2]; 107% in assay [3]; 106% in assay [4]; 102% in assay [5]; 106% in [6]. The growth is 123% in assay [7]; 106% in assay [17]; 117% in assay [8]; 96.5% in assay [9]; 101% in assay [10]; 112% in assay [12]. Further, the growth in [13] is 92.7%; in [14], 98.8%; in assay [15], 102%; in assay [16] it was 110%.
Take `O=C(N/N=C/c1ccc([N+](=O)[O-])cc1)c1ccccc1Nc1ccnc(C(F)(F)F)c1`: the growth in [1] was 99.6%; in assay [2] it was 11.2%; in assay [3], 86.8%; in assay [4], 75.7%; in assay [5] it was 84.9%; in assay [6] it was 75.3%. Besides, the growth in assay [7] is 91.5%; in [17], -27.6% (active); in assay [8] it was 71.9%; in assay [9], 47.2%; in assay [10] it was 87.4%; in assay [12], -44.6% (active). Also, the growth in assay [13] is 95%; in assay [14], 76.8%; in [16] it was 87.1%.
Take `C=CC(=O)N1CN(C(=O)C=C)CN(C(=O)C=C)C1`: the growth is 25.3% in [1]; 84.6% in [2]; 62.4% in assay [3]; 109% in assay [4]; 99% in assay [5]; 56.8% in assay [6]. In addition, the growth in [7] was 4.76% (active); in assay [17], 71.8%; in [8], 70.8%; in [9], 33.6%; in assay [10] it was 76.3%; in assay [11], 81.2%. The growth in [12] is 15.3%; in assay [13], 39.6%; in assay [14] it was 13.7%; in [15], 101%; in assay [16], 85.8%.
Regarding `O=[N+]([O-])c1ccc(N=Nc2c(NNc3ccc([N+](=O)[O-])cn3)cc(S(=O)(=O)O)c3ccccc23)nc1`, the growth is 47.2% in [1]; 90% in assay [2]; 67.5% in assay [3]; 91.4% in assay [4]; 78% in assay [5]; 84.9% in assay [6]. Besides, the growth is -5.33% (active) in assay [7]; 79.5% in assay [8]; 90.9% in assay [9]; 81.7% in assay [10]; 90% in [11]; 83.1% in assay [12]. Also, the growth was 85.9% in [13], 69.6% in assay [14], 87.1% in [15] and 87.6% in assay [16].
Consider `CCOc1cc(/C=N\NC(=O)C[N+](C)(C)C)ccc1O`, for which the growth in assay [1] was 14.3%; in assay [2] it was 94%; in [3], 113%; in assay [4] it was 101%; in [5], 105%; in assay [6], 118%. Further, the growth in assay [7] is 116%; in [17], 117%; in assay [8], 103%; in assay [9] it was 94.1%; in [10] it was 117%; in [11] it was 109%. In addition, the growth is 110% in [12]; 105% in [13]; 111% in assay [14]; 104% in [15]; 109% in assay [16].
